Laboratory results as given in PubChem BioAssay AID430 (Sanford-Burnham Center for Chemical Genomics, 2006).
The whole screen tested about 63,000 compounds, of which about 1,100 (1.7%) were called active. Shown is part of a subset that was picked to be rich in actives. Potency and affinity values are given separately. A number with no mark means an inactive call. Rule as the data show it: active = cytotoxicity above about 50%; inactive = the rest.

assay: HPDE-C7 pancreatic duct cell viability loss – fluorescence, HTS (AID 430); details: HPDE-C7 pancreatic duct cells viability, at 10 µM, stronger effect = higher value;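 also: cells exposed to compound for 48 hours before viability readout; 0% = vehicle and 100% = reference cytotoxic drug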

Structure (SMILES) | cytotoxicity
CC(C)Oc1ccc(NC(=O)Oc2ccccc2)cc1 | 4.8%
COc1ccc(CNC(=O)C2CCCN2S(=O)(=O)c2ccccc2)cc1 (centres undefined) | -10.6%
CCn1c(SCC(=O)Nc2ccc3c(c2)c2ccccc2n3CC)nnc1-c1ccco1 | 49%
Cc1ccc(/C(O)=C2\C(=O)C(=O)N(c3cc(C)on3)C2c2cccc(Cl)c2)cc1 (centres undefined) | 51.8% (active)
OC(CCN1CCCCC1)(c1ccccc1)C1CCCCC1 (centres undefined) | -15.8%
COc1cccc(N2CCN(Cc3coc4c(Cl)cc(Cl)cc4c3=O)CC2)c1 | 61.8% (active)
O=S(=O)(NCC1CC1)c1cccc(S(=O)(=O)N2CCCC2)c1 | -7.4%
FC(F)(F)c1cc(-c2cccs2)nc(N2CCOCC2)n1 | -7.3%
C=CCNC(=O)C1CC(c2cccc(OC)c2)=NO1 (centres undefined) | -8.4%
CC1=Nn2c(nnc2-c2n[nH]c3c2CCC3)SC1 | -3.7%
CCOc1ccc(NS(=O)(=O)c2ccc3c(c2)CCN3C(=O)CCC(=O)O)cc1 | -5.5%
CC(=O)C1=C(C)NC(SCC(=O)c2ccc(Cl)cc2)=C(C#N)C1c1ccco1 (centres undefined) | 57.9% (active)
O=C(OCc1ccc(F)cc1Cl)c1ccccn1 | 4.8%
C=CCn1c(O)c(C2=c3ccccc3=NC2=O)s/c1=N/c1nccs1 | -2.6%
CCCCc1cc(=O)oc2cc(C)c(CN3CCCC3)c(O)c12 | -12.4%
Cc1ccc(NC(=O)CSC2=C(C#N)C(c3ccco3)C3=C(CC(C)(C)CC3=O)N2)cc1 (centres undefined) | 57.2% (active)
COc1cccc(-c2cc(C(=O)N3CCN(c4ncccn4)CC3)c3ccccc3n2)c1 | -4.1%
Cc1nc2ccccc2c(=O)n1NC(=O)c1ccc(F)cc1Cl | -0.2%
CCc1nnc(NC(=O)CSc2nc(C)c3c(c2C#N)CCCC3)s1 | 76.3% (active)
CCC(C)C(NC(=O)C1CCC(C)CC1)C(=O)NC(C(=O)OC)C(C)C (centres undefined) | -5.2%
Cc1ccccc1N=C1NC(=O)CS1 | -24.1%
Cc1ccc(Cl)cc1N1CCN(C(=O)c2cn(C)c(=O)c3c2c2ccccc2n3C)CC1 | 93.1% (active)
Cc1ccccc1-c1noc(-c2ccc(O)cc2)n1 | 52.8% (active)
COc1ccc(-n2c(SCC(=O)c3c(N)n(C)c(=O)n(C)c3=O)nc3ccccc32)cc1 | 6.1%
CC(C)CCn1nc(C(=O)OC(C)C(=O)NC(N)=O)c2ccccc2c1=O (centres undefined) | -13.9%

Structure (SMILES) | cytotoxicity
CN(C)c1ccc(CN2CCCC(O)C2)cc1 (centres undefined) | 0.6%
CCOC(=O)C1CCCN(CC(=O)Nc2c(C(=O)OC)[nH]c3ccc(C)cc23)C1 (centres undefined) | -8.3%
COCCNC(=O)NC(=O)COC(=O)C12CC3CC(CC(NC(C)=O)(C3)C1)C2 | -1.4%
Cc1ccc(C(=O)CSc2ncn[nH]2)cc1 | 17.6%
O=C(c1cc(S(=O)(=O)N2CCCCC2)c(Cl)cc1N1CCOCC1)N1CCOCC1 | -5.8%
CCOc1ccc(CCNC(=O)C2CCN(c3nn4c(=O)cc(C)nc4s3)CC2)cc1OCC | -6.6%
Fc1ccc(Br)cc1C1C=C(c2cccnc2)Nc2ncnn21 (centres undefined) | 16.3%
CCOC(=O)c1[nH]c(C)c(C(=O)Nc2ccccc2C)c1C | 52.4% (active)
CCc1nnc(NC(=O)CSc2nnc(-c3ccccc3OC)n2-c2ccccc2)s1 | -8.7%
Cc1ccc(-c2csc3nnc(SCC(=O)N4CCN(Cc5ccccc5)CC4)n23)cc1 | 4.7%
COc1ccc(Nc2cc(C)nc(-n3nc(C)cc3C)n2)cc1 | 66.9% (active)
CC1(C)Cc2c(c(N3CCCC3)nc3sc4c(N5CCN(CCO)CC5)ncnc4c23)CO1 | 60.5% (active)
CC1(C)Cc2c(sc3nc(SCC(=O)NCc4ccco4)n(-c4ccccc4)c(=O)c23)CS1 | 3.1%
Cc1cc2c(c(=O)n1CCN(C)C)C(c1ccc(Br)cc1)C(C#N)=C(N)O2 (centres undefined) | 73.4% (active)
Cc1cc(C)nc(SCC(=O)c2ccc(O)cc2O)n1 | -21%
COc1ccc(Cl)c(Cn2c(NCC(C)O)nc3c2c(=O)n(C)c(=O)n3C)c1 (centres undefined) | -9.9%
Cc1cc(N2C(=O)C3C4C=CC(C4)C3C2=O)no1 (centres undefined) | -1%
Cc1ccc(S(=O)(=O)c2c(N)n(/N=C/c3ccco3)c3nc4ccccc4nc23)cc1 | 38.7%
CCOC(=O)C1=C(N2CCCCC2)c2cc3c(n2C1=O)CCCC3 | 10.1%
O=S(=O)(c1ccc(Br)cc1)N1CCn2c(nc3ccccc32)C1 | 1.5%
Cc1ccc(N2C(=O)CC(N(O)C3CC(=O)N(c4ccc(C)cc4)C3=O)C2=O)cc1 (centres undefined) | 14.1%
CC(=O)c1sc(NC(=O)c2ccco2)nc1-c1ccccc1 | -1%
COc1ccc(OC)c(-c2cc(C(=O)NCCCn3ccnc3)no2)c1 | 32.2%
CCn1nc(NC(=O)c2ccncc2)c2cc3ccc(C)cc3nc21 | -0.2%
Cn1c(C(=O)N2CCN(c3ccc(Cl)cc3)CC2)cc2c(=O)n(C)c3ccccc3c21 | 6.6%

Structure (SMILES) | cytotoxicity
O=C(Nc1nccs1)c1ccc(Br)o1 | -3.3%
O=C(NCCCN1CCOCC1)c1cc2ccccc2oc1=O | 3.1%
COc1ccc(NC2=CC(=O)CC(C)(C)C2)cc1OC | -19.2%
O=C(NCc1cccnc1)C1CC(=O)N(c2ccc(Cl)cc2)C1 (centres undefined) | -7%
CC(C)C(=O)NC(c1ccco1)c1ccc2cccnc2c1O (centres undefined) | -17.7%
CCOc1ccccc1C1C2C(=O)N(c3ccccc3)C(=O)C2ON1c1ccccc1 (centres undefined) | -2.8%
COC(=O)C1C(c2ccccc2)C(C(=O)N2CCOCC2)C1c1ccccc1 (centres undefined) | -2.2%
COc1ccc(Cn2nnnc2CN2CCC(c3nc4ccccc4s3)CC2)cc1 | -9.8%
CCSC1=C(C#N)C(c2cccs2)C(C(=O)OC)=C(C)N1 (centres undefined) | 13.4%
COc1cc(S(=O)(=O)n2nnc3ccccc32)c(OC)cc1Cl | 60.8% (active)
Cc1cc(C)c2c(CN3CCN(Cc4ccc5c(c4)OCO5)CC3)cc(=O)oc2c1C | 44.1%
CCc1ccccc1NC(=O)CN1CCC(NC(=O)COC)CC1 | -16%
CCNC(=O)NC(=O)C(C)Oc1ccc(C(=O)OC)cc1 (centres undefined) | 2.8%
CC(C)C1Cc2c(sc3c2c(=O)n(Cc2ccccc2)c2nncn32)CO1 (centres undefined) | 7.1%
O=C(Nc1ccc(S(=O)(=O)NCCc2ccccc2)cc1)c1ccc(Br)o1 | 12%
c1ccc(-c2ccc(-c3nc(-c4ccccn4)no3)cc2)cc1 | -4.1%
CC1CCN(C(=O)CNC(=O)Cn2ccc3ccccc3c2=O)CC1 | -13.9%
CC[C@H](C)C(=O)O[C@H]1C[C@@H](C)C=C2C=C[C@H](C)[C@H](CC[C@@H]3C[C@@H](O)CC(=O)O3)[C@H]21 | 57.6% (active)
Cc1ccc(Nc2oc(C)nc2C#N)cc1 | 2.5%
Cc1ccc(CCNC(=O)c2nnn(-c3cc(C)cc(C)c3)c2N)cc1 | 3.4%
COc1ccc(NC(=O)N(CCC(C)C)C(C)c2ccccn2)c(OC)c1 (centres undefined) | -1.9%
Cc1ccc(-c2noc(CSc3nc(N)cc(N)n3)n2)cc1 | -1.6%
COC(=O)c1nc2nc(C)cc(C(F)(F)F)n2n1 | -8.4%
Clc1ccc(Cn2nnc(-c3ccc(CN4CCOCC4)cc3)n2)cc1 | -26.4%
O=C(Cc1cccs1)NCc1ccco1 | 5.7%

Structure (SMILES) | cytotoxicity
CNc1cc(C)nc(-n2nc(C)cc2C)n1 | -0.2%
COc1ccc(OC)c(CC(NC(C)=O)C(=O)NC2CCN(c3nc(C)cc(C)c3C#N)CC2)c1 (centres undefined) | -6.9%
CCCCOC(=O)c1[nH]c2c(c1C)C(=O)CC(c1cc(OC)c(OC)c(OC)c1)C2 (centres undefined) | -7.3%
COc1ccccc1C1C=C(c2ccc(C)cc2)Nc2nnnn21 (centres undefined) | -0.5%
CC1=CC(=C(C#N)c2nc3ccccc3s2)C=C(C)N1Cc1ccco1 | 10.5%
CCCn1c(NC(=O)c2ccc(Cl)c(S(=O)(=O)N3CCCC3)c2)nc2ccccc21 | 16.1%
Cc1ccccc1-c1nn2c(-c3ccccc3)nnc2s1 | -0.8%
Cc1nn(C)c(C)c1CNC(=O)c1nn2c(c1Cl)NC(c1cccs1)CC2C(F)(F)F (centres undefined) | -0.2%
CCCNS(=O)(=O)c1ccc(OCC(=O)NCc2ccc3c(c2)OCO3)cc1 | 6.3%
CCOC(=O)CS(=O)(=O)c1nc(-c2ccccc2)cc(C(F)(F)F)n1 | 27.1%
NC(=O)c1nn(-c2ccccc2)nc1NC(=O)CN1CCCCC1 | -13.3%
Cc1nc(Sc2nnnn2-c2ccccc2)c(C#N)c(C)c1C | -11.7%
O=C(C1Cc2ccccc2O1)N1CCCCC1 (centres undefined) | -12.6%
COc1ccc(S(=O)(=O)N2CCOCC2)c(Cl)c1Cl | -17.3%
CCOC(=O)Cn1nnc(-c2ccc(OCC(C)C)cc2)n1 | -9.5%
CCN(Cc1cc2cc(C)ccc2[nH]c1=O)C(=O)c1cccc(OC)c1 | 0.1%
COn1cnnc1-c1ccccc1 | -8.8%
CC(=O)Oc1ccc2cc(-c3nc4ccccc4n3C)c(=O)oc2c1 | 4.2%
CC(=O)N1CCc2cc(S(=O)(=O)NC(CC(C)C)C(=O)Nc3cc(C)ccn3)ccc21 (centres undefined) | -6.7%
CCOC(=O)N1CCN(C(=O)CSc2nnc(-c3ccc(C(C)(C)C)cc3)o2)CC1 | 2.6%
N#CC(C(=O)NCc1ccccc1)c1nc2ccccc2nc1N1CCCC1 (centres undefined) | -2%
O=C(CSCc1nc2ccccc2[nH]1)N1CCN(c2cccc(Cl)c2)CC1 | 7.4%
CSc1nc2sc3c(c2c2nnnn12)CCC3 | 7.6%
CCOC(=O)c1ccc(NC(=O)CN2CCN(c3ccccc3)CC2)cc1 | 6%
